This note sets out measurements from PubChem BioAssay AID488975 (Johns Hopkins Ion Channel Center, 2010).

Structures are written as SMILES. The whole screen tested about 310,000 compounds, of which about 2,600 (0.84%) were called active.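 The calls were made as follows: active = B-score over 3 SD under the library average, and starting fluorescence ratio not unusually high; inactive = the rest.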 Shown is part of a subset that was picked to be rich in actives.

In this test the target is High affinity choline transporter 1 (Homo sapiens) (UniProt Q9GZV3). Briefly: inhibits the human high affinity choline transporter (AID 488975).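 As to B-score: choline stimulus applied at its EC90 after an EC20 pre-addition; B-score computed on integrated fluorescence ratio after choline addition.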 Particulars: CHT-expressing cells, membrane potential dye, choline response, at 10 µM; hits give low values.
High affinity choline transporter 1 (Homo sapiens), sequence (Q9GZV3 whole entry, looked up): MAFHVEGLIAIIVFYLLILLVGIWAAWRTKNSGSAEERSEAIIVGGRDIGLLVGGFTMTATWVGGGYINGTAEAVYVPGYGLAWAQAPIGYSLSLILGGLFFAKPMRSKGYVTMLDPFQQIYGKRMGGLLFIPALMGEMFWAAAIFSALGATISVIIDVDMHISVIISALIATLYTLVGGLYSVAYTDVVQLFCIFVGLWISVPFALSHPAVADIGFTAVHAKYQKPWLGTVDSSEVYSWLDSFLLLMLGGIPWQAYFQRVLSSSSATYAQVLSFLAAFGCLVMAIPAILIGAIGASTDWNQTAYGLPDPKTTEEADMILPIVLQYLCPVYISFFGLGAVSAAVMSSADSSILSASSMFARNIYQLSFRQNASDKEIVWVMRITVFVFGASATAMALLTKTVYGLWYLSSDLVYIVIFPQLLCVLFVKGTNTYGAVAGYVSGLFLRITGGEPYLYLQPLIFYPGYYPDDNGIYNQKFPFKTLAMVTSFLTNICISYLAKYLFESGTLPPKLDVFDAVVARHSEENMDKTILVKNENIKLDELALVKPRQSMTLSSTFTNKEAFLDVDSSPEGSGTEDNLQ
Regarding `CC(=O)N1CCc2c(sc(NC(=O)CCS(=O)(=O)c3ccc(C)cc3)c2C(N)=O)C1`, the B-score result was “inactive”.

For the compound `CC(Oc1ccc2ccccc2c1)C(=O)NNC(=S)NC(=O)c1ccco1` (centres undefined), the B-score was -5.21 (active). Then `Cc1sc2c(c1C)c(=O)n(-c1ccccc1)c(=O)n2CC(=O)NCC1CCCO1` (centres undefined), with “inactive”. Turning to `N=c1oc2ccccc2cc1C(=O)NCc1ccccc1`, the B-score result was “inactive”. To `CCCNC(=O)c1ccc(N2CCC3(CC2)CC(c2cccc(Br)c2)=NO3)c(NC(=O)c2ccco2)c1` belongs “inactive”; to `COc1ccc2sc(N(CCCN(C)C)C(=O)c3ccc(S(=O)(=O)N(C)C4CCCCC4)cc3)nc2c1`, “inactive”; to `CC(=O)Nc1nc2c(s1)C(=O)NCC(C)(C)C2`, -5.07 (active). To `CCOc1ccc(S(=O)(=O)N2CCN(C(=S)NCC3CCCO3)CC2)cc1` (centres undefined) belongs “inactive”; to `CC(=O)NCC(O)c1ccc([N+](=O)[O-])cc1` (centres undefined), “inactive”. Then `O=C(O)c1ccc(S(=O)(=O)N2CCC(Cc3ccccc3)CC2)cc1`, with “inactive”; and `Cc1ccccc1-n1c(C)cc(/C=N/NC(=O)c2ccc(CN3CCOCC3)cc2)c1C`, with -9.28 (active). For `CCOC(=O)c1cc(C(C)C)sc1NC(=O)COC(=O)c1nccnc1N`, the B-score entry was “inactive”. Then `COc1cc(C(=O)NCC(=O)N2CC=C(c3ccccc3)CC2)cc(OC)c1OC`, with “inactive”; and `O=C(CN1C(=O)NC2(CCCC2)C1=O)OCCOc1ccc(F)cc1`, with “inactive”; and `O=C1/C(=C/c2ccc(F)cc2)SC(=S)N1NS(=O)(=O)c1ccccc1`, with -6.62 (active). Then `O=C(NCC(c1cccs1)N1CCOCC1)c1cc(Cl)ccc1[N+](=O)[O-]` (centres undefined), with “inactive”; and `COc1ccc(OCCC(=O)c2ccc(OC)cc2)cc1`, with “inactive”; and `Cc1cc(NC(=O)C(C)SCC(=O)Nc2ccccc2N2CCCCC2)no1` (centres undefined), with “inactive”. Then `Cc1ccccc1Nc1c([N+](=O)[O-])ccc2nonc12`, with “inactive”; and `Cc1ccc(S(=O)(=O)CC(=O)Nc2c(C)n(C)n(-c3ccccc3)c2=O)cc1`, with “inactive”.

Take `CCOc1ccccc1N1CN(Cc2ccccc2)CNC1=S`: the B-score entry is “inactive”. Then `CCC(C)c1ccc(O)c(/C=N/O)c1` (centres undefined), with “inactive”; and `CC(C(=O)NC1CCS(=O)(=O)C1)N1C(=O)/C(=C/c2ccc(Cl)cc2)SC1=S` (centres undefined), with -8.07 (active). To `COC(=O)c1ccc(SCc2ccccc2)nc1` belongs “inactive”; to `COc1cc(OC)cc(C(=O)NCCCn2ccnc2)c1`, “inactive”. Then `O=C(Nc1cccc(C(F)(F)F)c1)c1ccc(N2CCNCC2)c([N+](=O)[O-])c1`, with “inactive”; and `Cc1cccc(Nc2nc(NCCO)nc(N3CCCC3)n2)c1`, with “inactive”; and `C/C(=N\NC(N)=S)c1ccncc1`, with “inactive”.

`Cc1ccc(Cn2ccc(NC(=O)c3cc(C(C)C)on3)n2)cc1`: the B-score entry is “inactive”. Take `COCCn1c(CN(Cc2ccccc2)Cc2ccccc2)nc2c1c(=O)n(C)c(=O)n2C`: the B-score result is “inactive”. Then `CC(C)n1cnc2c(Nc3cccc(Cl)c3)nc(N(CCO)CCCO)nc21`, with -7.57 (active); and `O=[N+]([O-])c1ccc(O)c(/C=N/Nc2ccccc2[N+](=O)[O-])c1`, with “inactive”; and `O=C(O)c1ccccc1C(=O)Nc1ccccc1[N+](=O)[O-]`, with “inactive”. Then `Cc1ccc(-c2cc(C(=O)NC3CCN(Cc4ccccc4)CC3)c3ccccc3n2)cc1`, with “inactive”. To `O=C(NCCC1CCCCN1S(=O)(=O)c1cccs1)C(=O)Nc1ccc(F)cc1F` (centres undefined) belongs “inactive”. Consider `COc1ccc(C(=O)N(Cc2ccccc2)c2ccc(C)cc2)cc1S(=O)(=O)N1CCOCC1`, for which the B-score result is “inactive”. To `COC(=O)[C@@]12CCCN1[C@H](c1ccc(-c3ccc(F)cc3)c(OC)c1)[C@H]1C(=O)N(C)C(=O)[C@H]12` belongs “inactive”. Regarding `COc1ccc(N(CC(=O)N2CCCCCC2)S(=O)(=O)c2ccccc2)cc1`, the B-score entry is “inactive”. Then `COc1ccc(S(=O)(=O)N2CCCCCC2)cc1C(=O)N(C)Cc1cccc(OC)c1OC`, with “inactive”; and `CCOC(=O)N1CCN(C(=O)c2ccc(CN(c3ccc(C)c(C)c3)S(C)(=O)=O)cc2)CC1`, with -6.25 (active); and `COc1cccc(NC(=O)CSc2nccn(-c3ccc4c(c3)OCCO4)c2=O)c1`, with “inactive”.

`Cc1ccccc1NC(=O)COc1cccc2c1CCNC2=O`: the B-score entry was “inactive”. Then `CCN1C(=O)[C@H]2[C@@H](c3ccc(C)cc3)N3C(=O)N(c4cccc(Br)c4)C(=O)[C@@]3(CC)[C@H]2C1=O`, with “inactive”; and `COc1ccc(NC(=O)c2sc(N3CCOCC3)nc2-c2ccccc2)c(OC)c1`, with “inactive”.

Turning to `CN(C(=O)c1cc2c(=O)n3ccccc3nc2s1)C1CCCCC1`, the B-score result is “inactive”. Then `CCN(CC)CCC(c1cc(OC)c(OC)c(OC)c1)c1c(OC)cc(OC)c2c(-c3ccccc3)cc(=O)oc12` (centres undefined), with “inactive”; and `CCN1C(=O)[C@@H]2[C@@H](c3ccc(-c4ccc(OC)cc4)c(OC)c3)N3CCC[C@@]3(C(=O)OC)[C@@H]2C1=O`, with “inactive”; and `O=C(Nc1cc(-c2ccccc2)nn1-c1ccccc1F)c1ccc([N+](=O)[O-])cc1`, with “inactive”. To `COc1ccc(Cc2nnc(SCC(=O)Nc3ccc(C)c(Cl)c3)[nH]c2=O)cc1` belongs “inactive”; to `O=C1c2cccc3cccc(c23)C(=O)N1CCCCCc1n[nH]c(=S)o1`, -5.24 (active). To `CCOC(=O)N1CCN(C(=O)CN(c2ccc(C)c(C)c2)S(=O)(=O)c2ccccc2)CC1` belongs “inactive”. On to `CCOC(=O)NC(=O)/C(C#N)=C\c1ccccc1`, for which the B-score result is “inactive”.

For `Cc1ccc(C)c(OCCC(=O)OCC(=O)NC(=O)NCc2ccccc2)c1`, the B-score result is “inactive”.

For `O=C(Nc1ccc(C(=O)N2CCOCC2)cc1)Nc1cccc(C(F)(F)F)c1`, the B-score result is “inactive”. To `CCOC(=O)c1c(C)nc2c(c1C)c(=O)oc1ccccc12` belongs “inactive”; to `CCC1CCCCN1CCCNC(=O)Cn1nc(-c2ccccc2)ccc1=O` (centres undefined), “inactive”; to `COc1ccc(NC(=O)c2sc(N)nc2-c2ccccc2)cc1`, -8.57 (active). To `CN(CC(=O)NCc1cccnc1)S(=O)(=O)c1cc(Cl)ccc1Cl` belongs “inactive”. Then `O=C(CCc1ccccc1)NNC(=O)c1ccc(Br)cc1`, with “inactive”; and `Cc1cccc(C(=O)NCCCN2CCCC2=O)c1`, with “inactive”. In the case of `CCCn1c2ccccc2c2cnn(CC(=O)NCCCN3CCCCC3CC)c(=O)c21` (centres undefined), the B-score is -7.41 (active). Then `COc1ccc(C(=O)OCC(=O)c2ccc(Cl)s2)c(OC)c1OC`, with “inactive”; and `COc1cc(NC(=O)CSC(=S)N2CCCC2)c(OC)cc1Cl`, with “inactive”. To `CC1CCC(NC(=O)c2ccc(N3CCCC3=O)cc2)CC1` (centres undefined) belongs “inactive”; to `CC(C)(C)S(=O)(=O)c1ccccc1-c1noc(-c2ccccc2)c1C(N)=O`, “inactive”; to `Cc1ccc(C(=O)N/C(=C/C=C/c2ccccc2)C(=O)NCc2ccco2)cc1`, -7.21 (active). As to `CCOC(=O)C1(CCOc2ccccc2)CCN(Cc2cc(OC)cc(OC)c2)CC1`, the B-score result is “inactive”. Then `CC(=O)c1ccc(NC(=O)C2CCCN2S(=O)(=O)c2cccs2)cc1` (centres undefined), with “inactive”; and `Cc1ccc(S(=O)(=O)/N=C(/NC(=S)Nc2c(C)n(C)n(-c3ccccc3)c2=O)c2ccccc2)cc1`, with -6.35 (active); and `O=C(NCCC1CCCCN1S(=O)(=O)c1ccc(Cl)cc1)C(=O)NCc1ccco1` (centres undefined), with “inactive”. For `CCOC(=O)C(C)N(c1ccccc1Cl)S(C)(=O)=O` (centres undefined), the B-score entry is “inactive”. Then `CCc1ccc2c(c1)C1(NN=C(c3ccccc3)S1)C(=O)N2` (centres undefined), with -6.53 (active). Turning to `COc1ccc(C(=O)N[C@H](C(=O)NCc2ccccc2)C(C)C)cc1`, the B-score result is “inactive”. Take `CC1CCN(c2ccc(-c3ccc(NC(=O)c4ccco4)cc3)nn2)CC1`: the B-score result was “inactive”. To `Cc1ccc(-c2nn(-c3ccccc3)cc2C(=O)NCCCN2CCCC2=O)cc1` belongs “inactive”; to `CCCCCCc1cc2cc(-c3nnc(-c4ccccc4)o3)c(=O)oc2cc1O`, “inactive”; to `Cc1ccc(SC(CC(=O)c2ccc(C(C)(C)C)cc2)C(=O)O)cc1` (centres undefined), -8.41 (active).

Turning to `CCCCn1c(SCC(=O)NCC2CCCO2)nc2ccc(N3CCOCC3)cc2c1=O` (centres undefined), the B-score was -5.48 (active). To `Cc1ccccc1N1CC(C(=O)Nc2ccc(S(=O)(=O)N3CCCC3)cc2)CC1=O` (centres undefined) belongs “inactive”. Consider `COc1ccc(Cl)cc1NC(=O)CN(C)C(=O)c1cc(-c2cccs2)nn1-c1ccccc1`, for which the B-score result is “inactive”. Then `COc1ccccc1N(C)S(=O)(=O)c1ccc(Cl)c(C(=O)Nc2ccncc2)c1`, with “inactive”; and `COc1ccc(C(=O)NC(=S)NNC(=O)CCc2ccccc2)cc1`, with -5.23 (active); and `CS(=O)(=O)N1CCC(C(=O)N2CCN(c3ccccc3)CC2)CC1`, with “inactive”. To `O=S(=O)(NCCc1csc(-c2ccccc2)n1)c1cccnc1` belongs “inactive”. To `CC(C)CCn1c(CN(C)Cc2ccccc2)nc2c1c(=O)n(C)c(=O)n2C` belongs -5.25 (active); to `Cc1ccnc(NC(=O)c2ccco2)n1`, “inactive”. Take `Cc1cc(/C=C2/C(=N)N3C(=NC2=O)SN=C3S(C)(=O)=O)c(C)n1-c1ccccc1`: the B-score entry was “inactive”. As to `Cc1cc(OCC(=O)N(C)c2c(N)n(Cc3ccccc3)c(=O)[nH]c2=O)c(C(C)C)cc1Cl`, the B-score entry was “inactive”. For the compound `CCN(C(=O)COC(=O)C1CCN(S(=O)(=O)c2ccc(C)c(C)c2)CC1)C1CCS(=O)(=O)C1` (centres undefined), the B-score entry was “inactive”.

Regarding `COc1ccccc1C(CNC(=O)c1cccc(NS(=O)(=O)c2ccc(Br)cc2)c1)N(C)C` (centres undefined), the B-score result is “inactive”.

On to `Cn1cc([N+](=O)[O-])c(C(=O)Nc2cnn(Cc3ccc(F)cc3)c2)n1`, for which the B-score result is “inactive”. As to `CC1CCCC(NC(=O)c2cccc(N3CCCC3=O)c2)C1C` (centres undefined), the B-score was -5.25 (active). Consider `Cc1cc(NC(=O)Cn2nc(C(F)(F)F)c3c2CCCC3)no1`, for which the B-score result was “inactive”. Take `CCc1cc2c(N3CCN(c4nnc(CC)s4)CC3)ncnc2s1`: the B-score is -7.24 (active).

On to `Cc1ccc(Cl)c(OCC(=O)N(C)CC(=O)Nc2ccc(N3CCOCC3)cc2)c1`, for which the B-score entry was “inactive”. Then `CCOC(=O)[C@H]1[C@H]2COc3ccc(Cl)cc3[C@@H]2N2C(=O)c3cc(C)ccc3NC(=O)[C@@]12C`, with “inactive”; and `O=S(=O)(c1cccc(-c2nnc(SC(F)F)n2-c2ccccc2)c1)N1CCCCC1`, with -6.54 (active). With `O=C(NCC(c1ccco1)N1CCc2ccccc21)c1cccc(F)c1` (centres undefined), the B-score entry is “inactive”. Then `COc1cnn(-c2ccc([N+](=O)[O-])cc2)c(=O)c1Cl`, with “inactive”.
